Test results taken from PubChem BioAssay AID1159580 (chemical genetic matrix, 2015).
Values joined by “and” are separate entries in the source; they are usually repeats but may differ in a detail not shown here. Equal entries are not always repeated. Among all 5,500 compounds or so, about 2,000 (36%) were called active. Not shown: some 18% with an inconclusive outcome. Cut-off read from the data, not from the text of the source: active = normalized growth mostly below about 0.91 (no sharp cut-off); inconclusive = no clear call, values can overlap the other calls; inactive = mostly above about 0.92. Some of the results follow.

Assay: chemical genetic growth profiling, strain panel (AID 1159580);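 note: tested at 20 µM; growth read once vehicle control cultures reached saturation at 30 °C; 1 = growth at the plate median or of vehicle wells; lower values mean less growth of the strain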
Details: S. cerevisiae deletion strains, growth OD

Measured: normalized growth

CC1=CC2C(CC1=O)C(C)=CCC2C(C)C (stereo unspecified)
inactive: locus YAL021C, strain ccr4, stronger effect = lower value 1.02 | locus YAL026C, strain drs2, stronger effect = lower value 0.996 | locus YAL030W, strain snc1, stronger effect = lower value 1 | locus YBL061C, strain skt5, stronger effect = lower value 1.02 | locus YBR009C, strain hhf1, stronger effect = lower value 0.98 | locus YBR021W, strain FUR4, stronger effect = lower value 0.923 | locus YBR023C, strain chs3, stronger effect = lower value 0.992 | locus YBR171W, strain sec66, stronger effect = lower value 1 | locus YBR229C, strain ROT2, stronger effect = lower value 1.01 | locus YBR231C, strain swc5, stronger effect = lower value 0.998 | locus YBR279W, strain paf1, stronger effect = lower value 1 | locus YCL011C, strain gbp2, stronger effect = lower value 1.01 | locus YCL016C, strain dcc1, stronger effect = lower value 1.01 | locus YCL029C, strain bik1, stronger effect = lower value 0.976 | locus YCL061C, strain MRC1, stronger effect = lower value 0.991 | locus YCL069W, strain vba3, stronger effect = lower value 1.01 | locus YCR088W, strain abp1, stronger effect = lower value 1 | locus YDL005C, strain med2, stronger effect = lower value 1.02 | locus YDL035C, strain GPR1, stronger effect = lower value 0.96 | locus YDL040C, strain nat1, stronger effect = lower value 1.01 | locus YDL074C, strain BRE1, stronger effect = lower value 0.902 | locus YDL101C, strain DUN1, stronger effect = lower value 0.966 | locus YDR001C, strain nth1, stronger effect = lower value 0.996 | locus YDR069C, strain doa4, stronger effect = lower value 1.02 | locus YDR101C, strain arx1, stronger effect = lower value 0.929 | locus YDR137W, strain rgp1, stronger effect = lower value 0.896 | locus YDR159W, strain sac3, stronger effect = lower value 1.01 | locus YDR162C, strain NBP2, stronger effect = lower value 0.92 | locus YDR195W, strain ref2 0.977 | locus YDR297W, strain sur2, stronger effect = lower value 1.02 | locus YDR318W, strain mcm21, stronger effect = lower value 0.946 | locus YDR334W, strain swr1, stronger effect = lower value 1.01 | locus YDR335W, strain msn5, stronger effect = lower value 1.01 | locus YDR388W, stronger effect = lower value 0.987 | locus YEL003W, strain gim4, stronger effect = lower value 1.02 | locus YEL037C, strain rad23, stronger effect = lower value 0.997 | locus YEL061C, strain CIN8 (second series), stronger effect = lower value 1.01 | locus YER015W, strain faa2, stronger effect = lower value 1 | locus YER016W, strain bim1, stronger effect = lower value 1.01 | locus YER110C, stronger effect = lower value 1.01 | locus YER111C, strain swi4, stronger effect = lower value 0.996 | locus YER155C, strain BEM2 (second series), stronger effect = lower value 0.98 | locus YER155C, strain BEM2, stronger effect = lower value 0.948 | locus YER167W, strain BCK2, stronger effect = lower value 0.937 | locus YFR010W, strain ubp6, stronger effect = lower value 1 | locus YGL078C, strain dbp3, stronger effect = lower value 0.943 | locus YGL167C, strain pmr1, stronger effect = lower value 1.01 | locus YGL173C, strain kem1, stronger effect = lower value 1.01 | locus YGL227W, strain vid30, stronger effect = lower value 1.01 | locus YGL240W, strain doc1, stronger effect = lower value 0.998 | locus YGL248W, strain PDE1, stronger effect = lower value 0.952 | locus YGL253W, strain hxk2, stronger effect = lower value 1 | locus YGR252W, strain gcn5, stronger effect = lower value 0.972 | locus YHR013C, strain ard1, stronger effect = lower value 1.03 | locus YHR027C, strain rpn1, stronger effect = lower value 1.01 | locus YHR079C, strain IRE1 (second series), stronger effect = lower value 0.989 | locus YHR079C, strain IRE1, stronger effect = lower value 0.96 | locus YHR094C, strain hxt1, stronger effect = lower value 0.989 | locus YHR129C, strain ARP1, stronger effect = lower value 0.95 | locus YHR142W, strain chs7, stronger effect = lower value 0.981 | locus YHR200W, strain rpn10, stronger effect = lower value 0.968 | locus YIL066C, strain RNR3, stronger effect = lower value 0.9 | locus YIL073C, strain SPO22, stronger effect = lower value 0.91 | locus YIL125W, strain kgd1, stronger effect = lower value 0.934 | locus YIR030C, strain dcg1, stronger effect = lower value 0.979 | locus YJL092W, strain hpr5, stronger effect = lower value 0.998 | locus YJL095W, strain BCK1 (second series), stronger effect = lower value 1.01 | locus YJL095W, strain BCK1, stronger effect = lower value 0.808 and 0.979 | locus YJL115W, strain asf1, stronger effect = lower value 1.01 | locus YJL129C, strain trk1, stronger effect = lower value 1 | locus YJL134W, strain LCB3, stronger effect = lower value 1.02 | locus YJL154C, strain vps35, stronger effect = lower value 1.01 | locus YJL164C, strain tpk1, stronger effect = lower value 0.994 | locus YJL166W, strain qcr8, stronger effect = lower value 0.978 | locus YJL168C, strain set2, stronger effect = lower value 0.978 | locus YJL187C, strain SWE1 (second series), stronger effect = lower value 0.971 | locus YJL187C, strain SWE1, stronger effect = lower value 1 | locus YJR043C, strain POL32, stronger effect = lower value 0.98
0.905 (active) and 0.973 (inactive): locus YHR030C, strain SLT2, stronger effect = lower value
active: locus YDL185W, strain tfp1, stronger effect = lower value 0.83 | locus YDL192W, strain arf1, stronger effect = lower value 0.769 | locus YDR392W, strain spt3, stronger effect = lower value 0.594 | locus YDR502C, strain sam2, stronger effect = lower value 0.895 | locus YEL061C, strain CIN8, stronger effect = lower value 0.911 | locus YGL086W, strain mad1, stronger effect = lower value 0.888 | locus YGR135W, strain pre9, stronger effect = lower value 0.881
